According to the supplement of paper PMC8728848:
Only a selection was taken, and the strongest signals are over-represented in it overall.

Legend:
Assay in all cases: glycan array binding signal (z-score within array); higher = stronger binding
Conditions in all cases: glycan notation: IUPAC condensed, linker removed
Fuc(a1-2)Gal(b1-3)GalNAc = biological target: Fuc(a1-2)Gal(b1-3)GalNAc
Outline: (§1)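 Columns mapping to the same glycan were averaged after glycan names were converted to IUPAC-condensed notation. The data come from 3228 arrays in the Consortium for Functional Glycomics database, limited to those with an available protein sequence. Binding is reported as a within-array Z-score averaged across arrays of one protein sequence and across linkers.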

[1] = biological target: Fuc(a1-2)Gal(b1-3)GalNAc(a1-3)[Fuc(a1-2)]Gal(b1-4)Glc
Outline: as §1

[2] = biological target: Fuc(a1-2)Gal(b1-3)GalNAc(a1-3)[Fuc(a1-2)]Gal(b1-4)GlcNAc
Outline: as §1

[3] = biological target: Fuc(a1-2)Gal(b1-3)[Fuc(a1-4)]GlcNAc(b1-3)[Fuc(a1-3)[Gal(b1-4)]GlcNAc(b1-6)]Gal(b1-4)Glc
Outline: as §1

[4] = biological target: Fuc(a1-2)Gal(b1-4)GlcNAc(b1-3)GalNAc
Outline: as §1

[5] = biological target: Fuc(a1-2)Gal(b1-4)GlcNAc6S
Outline: as §1

[6] = biological target: Fuc(a1-2)Gal(b1-4)[Fuc(a1-3)]GlcNAc(b1-3)Gal(b1-4)[Fuc(a1-3)]GlcNAc
Outline: as §1

[7] = biological target: Fuc(a1-2)[Gal(a1-3)]Gal(b1-4)Glc
Outline: as §1

[8] = biological target: Fuc(a1-2)[Gal(a1-4)]Gal(b1-4)GlcNAc
Outline: as §1

[9] = biological target: Fuc(a1-2)[GalNAc(b1-3)]Gal
Outline: as §1

[10] = biological target: Fuc(a1-3)[Gal(b1-4)]GlcNAc(b1-3)GalNAc
Outline: as §1

[11] = biological target: Fuc(a1-3)[Gal(b1-4)]GlcNAc(b1-6)[Gal(b1-3)GlcNAc(b1-3)]Gal(b1-4)Glc
Outline: as §1

[12] = biological target: Fuc(a1-3)[GalNAc(b1-4)]GlcNAc
Outline: as §1

[13] = biological target: Gal(a1-4)Gal(b1-3)GlcNAc(b1-2)Man(a1-3)[Gal(a1-4)Gal(b1-3)GlcNAc(b1-2)Man(a1-6)]Man(b1-4)GlcNAc(b1-4)GlcNAc
Outline: as §1

[14] = biological target: Gal(b1-3)Gal(b1-4)GlcNAc(b1-2)Man(a1-3)[Gal(b1-3)Gal(b1-4)GlcNAc(b1-2)Man(a1-6)]Man(b1-4)GlcNAc(b1-4)GlcNAc
Outline: as §1

[15] = biological target: Gal(b1-3)GlcNAc(b1-2)Man(a1-3)[Gal(b1-3)GlcNAc(b1-2)Man(a1-6)]Man(b1-4)GlcNAc(b1-4)GlcNAc
Outline: as §1

[16] = biological target: Gal(b1-4)GlcNAc(b1-2)Man(a1-3)[Gal(b1-4)GlcNAc(b1-2)][GlcNAc(b1-4)]Man(b1-4)GlcNAc(b1-4)GlcNAc
Outline: as §1

[17] = biological target: Gal(b1-4)GlcNAc(b1-2)Man(a1-3)[GlcNAc(b1-2)Man(a1-6)]Man(b1-4)GlcNAc(b1-4)GlcNAc
Outline: as §1

[18] = biological target: Gal(b1-4)GlcNAc(b1-2)Man(a1-6)[Man(a1-3)]Man(b1-4)GlcNAc(b1-4)GlcNAc
Outline: as §1

[19] = biological target: Gal(b1-4)GlcNAc(b1-2)[Gal(b1-4)GlcNAc(b1-6)]Man(a1-6)[Gal(b1-4)GlcNAc(b1-2)Man(a1-3)]Man(b1-4)GlcNAc(b1-4)[Fuc(a1-6)]GlcNAc
Outline: as §1

[20] = biological target: Gal(b1-4)GlcNAc(b1-6)GalNAc
Outline: as §1

[21] = biological target: Gal3S(b1-4)[Fuc(a1-3)]Glc6S
Outline: as §1

GalNAc3S(b1-4)GlcNAc = biological target: GalNAc3S(b1-4)GlcNAc
Outline: as §1

Glc(b1-4)Glc = biological target: Glc(b1-4)Glc
Outline: as §1

[22] = biological target: GlcNAc(b1-2)Man(a1-3)[GlcNAc(b1-2)Man(a1-6)]Man(b1-4)GlcNAc(b1-4)GlcNAc
Outline: as §1

[23] = biological target: GlcNAc(b1-3)[GlcNAc(b1-6)]GalNAc
Outline: as §1

Kdn(a2-3)Gal(b1-4)Glc = biological target: Kdn(a2-3)Gal(b1-4)Glc
Outline: as §1

[24] = biological target: Man(a1-2)Man(a1-3)[Man(a1-2)Man(a1-6)]Man(a1-6)[Man(a1-2)Man(a1-2)Man(a1-3)]Man
Outline: as §1

[25] = biological target: Man(a1-2)Man(a1-6)[Man(a1-3)]Man(a1-6)[Man(a1-2)Man(a1-2)Man(a1-3)]Man
Outline: as §1

[26] = biological target: Man(a1-3)[Man(a1-6)]Man(a1-6)[Man(a1-2)Man(a1-3)]Man(b1-4)GlcNAc(b1-4)GlcNAc
Outline: as §1

[27] = biological target: Man(a1-3)[Man(a1-6)]Man(a1-6)[Man(a1-3)]Man(b1-4)GlcNAc(b1-4)GlcNAc
Outline: as §1

[28] = biological target: Man(a1-3)[Man(a1-6)]Man(b1-4)GlcNAc(b1-4)GlcNAc
Outline: as §1

[29] = biological target: Neu5Ac(a2-3)Gal(b1-3)GalNAc(b1-4)[Neu5Ac(a2-3)]Gal(b1-4)Glc
Outline: as §1

[30] = biological target: Neu5Ac(a2-3)Gal(b1-4)[Fuc(a1-3)]GlcNAc(b1-3)Gal(b1-4)[Fuc(a1-3)]GlcNAc(b1-3)Gal(b1-4)[Fuc(a1-3)]GlcNAc
Outline: as §1

Neu5Ac(a2-6)Gal = biological target: Neu5Ac(a2-6)Gal
Outline: as §1

[31] = biological target: Neu5Ac(a2-6)Gal(b1-4)GlcNAc(b1-2)Man(a1-3)[Neu5Ac(a2-6)Gal(b1-4)GlcNAc(b1-2)Man(a1-6)]Man(b1-4)GlcNAc(b1-4)GlcNAc
Outline: as §1

[32] = biological target: Neu5Ac(a2-6)Gal(b1-4)GlcNAc(b1-2)Man(a1-3)[Neu5Ac(a2-6)Gal(b1-4)GlcNAc(b1-2)Man(a1-6)]Man(b1-4)GlcNAc(b1-4)[Fuc(a1-6)]GlcNAc
Outline: as §1

[33] = biological target: Neu5Ac(a2-6)Gal(b1-4)GlcNAc(b1-2)Man(a1-6)[Man(a1-3)]Man(b1-4)GlcNAc(b1-4)GlcNAc
Outline: as §1

[34] = biological target: Neu5Ac(a2-6)Gal(b1-4)GlcNAc(b1-3)GalNAc
Outline: as §1

Neu5Ac(a2-6)GalNAc = biological target: Neu5Ac(a2-6)GalNAc
Outline: as §1

[35] = biological target: Neu5Ac(a2-6)GalNAc(b1-4)GlcNAc6S
Outline: as §1

B1: SalT (Orysata sativa) (protein)
chain: MTLVKIGLWGGNGGSAQDISVPPKKLLGVTIYSSDAIRSIAFNYIGVDGQEYAIGPWGGGEGTSTEIKLGSSEHIKEISGTHGPVYDLADIVTYLKIVTSANNTYEAGVPNGKEFSIPLQDSGHVVGFFGRSGTLIDAIGIYVHPILEQKLISEEDLNSAVDHHHHHH
With B1 the “glycan array binding signal (z-score)” value (Fuc(a1-2)Gal(b1-3)GalNAc) was -0.283, the “glycan array binding signal (z-score)” value [1] was -0.306 and the “glycan array binding signal (z-score)” value [2] was -0.31. For the same binder, the “glycan array binding signal (z-score)” value [3] was -0.307, the “glycan array binding signal (z-score)” value [4] was -0.307 and the “glycan array binding signal (z-score)” value [5] was -0.308. The “glycan array binding signal (z-score)” value [6] was -0.308, the “glycan array binding signal (z-score)” value [7] was -0.308 and the “glycan array binding signal (z-score)” value [8] was -0.309. The “glycan array binding signal (z-score)” value [9] was -0.31, the “glycan array binding signal (z-score)” value [10] was -0.301 and the “glycan array binding signal (z-score)” value [11] was -0.31. For the same binder, the “glycan array binding signal (z-score)” value [12] was -0.306, the “glycan array binding signal (z-score)” value [13] was 3.59 and the “glycan array binding signal (z-score)” value [14] was 3.71. The “glycan array binding signal (z-score)” value [15] was 3.69, the “glycan array binding signal (z-score)” value [16] was 0.03 and the “glycan array binding signal (z-score)” value [17] was 2.65. For the same binder, the “glycan array binding signal (z-score)” value [18] was 4.64, the “glycan array binding signal (z-score)” value [19] was 0.799 and the “glycan array binding signal (z-score)” value [20] was -0.307. For the same binder, the “glycan array binding signal (z-score)” value [21] was -0.3, the “glycan array binding signal (z-score)” value (GalNAc3S(b1-4)GlcNAc) was -0.306 and the “glycan array binding signal (z-score)” value (Glc(b1-4)Glc) was -0.309. For the same binder, the “glycan array binding signal (z-score)” value [22] was 4.06, the “glycan array binding signal (z-score)” value [23] was -0.309 and the “glycan array binding signal (z-score)” value (Kdn(a2-3)Gal(b1-4)Glc) was -0.306. The “glycan array binding signal (z-score)” value [24] was -0.304, the “glycan array binding signal (z-score)” value [25] was -0.282 and the “glycan array binding signal (z-score)” value [26] was 5.46. The “glycan array binding signal (z-score)” value [27] was 3.62, the “glycan array binding signal (z-score)” value [28] was 4.94 and the “glycan array binding signal (z-score)” value [29] was -0.304. For the same binder, the “glycan array binding signal (z-score)” value [30] was -0.305, the “glycan array binding signal (z-score)” value (Neu5Ac(a2-6)Gal) was -0.305 and the “glycan array binding signal (z-score)” value [31] was 2.81. The “glycan array binding signal (z-score)” value [32] was 0.435, the “glycan array binding signal (z-score)” value [33] was 4.96 and the “glycan array binding signal (z-score)” value [34] was -0.296. The “glycan array binding signal (z-score)” value (Neu5Ac(a2-6)GalNAc) was -0.307 and the “glycan array binding signal (z-score)” value [35] was -0.303.
